Screens from PubChem BioAssay.
KDM5B inhibitor – Primary screen for KDM5B Histone Demethylases FDH-coupled qHTS | Lysine-specific demethylase 5B (Homo sapiens), Q9UGL1 | KDM5B demethylase, FDH-coupled NADH fluorescence (FDH is formaldehyde dehydrogenase) | Potency, µM (highest dose often 57.7 µM), hits mostly inhibitors | 220,000 tested, 2.6% active | AID 1347165, 2019; active means well fitted inhibition curve with a large enough effect; further: nearly all actives have a fitted effect of over 70% in size
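Compound dilutions met 200 nM (final) KDM5BΔAP for 10 min at room temperature before substrate addition. The substrate mix held 12.5 µM H3K4me3 with cofactors 25 µM α-ketoglutarate and 50 µM Fe²⁺. NADH signal gain over 30 min defined activity.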
Hits are given with their value. The full list was thinned out, with hits kept by preference.

CCOC(=O)c1ccsc1NC(=O)Cn1nnc(-c2ccccc2)n1 was read as KDM5B inhibitor inactive.
Screening CC(C)NC(=O)C(=O)Nc1cccc(C(=O)c2nccn2C)c1 returned KDM5B inhibitor inactive.
`Cc1cn2nc(C(=O)NCCc3cccs3)cc2c(N2CCSCC2)n1` gave KDM5B inhibitor 14µM.
`O=C(CCc1ccccc1)N1CCC(c2n[nH]c(=O)n2-c2ccccc2)CC1` gave KDM5B inhibitor inactive.
Screening Clc1ccc(C2Cn3nnc(-c4nc(C5CC5)no4)c3CO2)cc1 (centres undefined) returned KDM5B inhibitor inactive.
CCC(C)(C)C1CCC(NC(=S)NCc2ccc(F)cc2)CC1 (centres undefined) was read as KDM5B inhibitor inactive.
`O=C1CC(c2ccccc2)N(C(=O)CNC(=O)c2ccccn2)CCCCCN1` (centres undefined) gave KDM5B inhibitor 28µM.
Screening NC(=O)c1ccc(-c2nc(CSc3ccc4c(c3)OCCCO4)cs2)cc1 returned KDM5B inhibitor inactive.
CCOc1ccc(-n2ccn3c(SC(CC)C(=O)Nc4ccc(OC)cc4)nnc3c2=O)cc1 (centres undefined) was read as KDM5B inhibitor inactive.
Screening Cc1ccc(CN2CCc3nc(C(C)C)nc(-c4ccc(O)cc4)c3CC2)cc1 returned KDM5B inhibitor inactive.
`CCOP(=O)(OCC)c1nc(Cc2ccc(OC)cc2)oc1NCc1ccco1` gave KDM5B inhibitor inactive.
Screening CCOCCCNC(=O)c1cc(SC)ccc1C returned KDM5B inhibitor inactive.
For Cc1cc(C(=O)NCc2cccnc2)c2ccccc2n1 the results were KDM5B inhibitor inactive.
Screening CN(Cc1ccc(Cl)c(Cl)c1)C(=O)c1ccc2c(c1)CCCN2S(C)(=O)=O returned KDM5B inhibitor inactive.
COCCOc1ccc(-c2nc(C)ccc2OC)cc1 was read as KDM5B inhibitor 25µM.
Screening COc1ccc(S(=O)(=O)N2C[C@@H]3C[C@H](C2)c2c(-c4ccc(OC(F)(F)F)cc4)ccc(=O)n2C3)cc1 returned KDM5B inhibitor inactive.
O=C1NCC(=O)N2C(c3ccccc3)c3[nH]c4ccccc4c3C[C@@H]12 (some centres undefined) was read as KDM5B inhibitor inactive.
Screening O=C(OCCOc1ccc(Br)cc1)c1cccc([N+](=O)[O-])c1 returned KDM5B inhibitor inactive.
Screening CCSc1ccc(N)cc1 returned KDM5B inhibitor inactive.
For CCOC(=O)C1CCCN(C(=O)C2CCN(S(=O)(=O)c3ccc4c(ccn4CC)c3)CC2)C1 (centres undefined) the results were KDM5B inhibitor inactive.
`COc1nccnc1NC1CCN(C(=O)c2ccccc2C)CC1` gave KDM5B inhibitor 28.2µM.
Screening COc1ccc(S(=O)(=O)N2C[C@@H]3C[C@H](C2)c2c(NC(=O)Nc4ccccc4)ccc(=O)n2C3)cc1 returned KDM5B inhibitor inactive.
`Cc1ccc(CN2CCCN(c3cccc(C(=O)N4CCCCCC4)c3)C2=O)cc1` gave KDM5B inhibitor inactive.
`COc1ccccc1-c1cc(C(=O)N2CCCC2)c2cnn(C)c2n1` gave KDM5B inhibitor inactive.
For CCOC(=O)C(NC(=O)/C=C/c1ccc(C)c(Cl)c1)C(=O)OCC the results were KDM5B inhibitor inactive.
COc1ccc(-c2cn3nc(N4CCC(C(=O)N5CCN(C)CC5)CC4)sc3n2)cc1 was read as KDM5B inhibitor inactive.
`CCCC(C)NC(=O)c1ccc2c(c1)NC(=O)CS2` (centres undefined) gave KDM5B inhibitor inactive.
`COCCN1CCOc2nc(-c3cc(F)ccc3OC)ncc2C1=O` gave KDM5B inhibitor 32µM.
`CN(Cc1ccccc1)C(=O)c1cc(-c2cccnc2)nc2ccccc12` gave KDM5B inhibitor inactive.
Screening Cc1nc2nc(N)nn2c(C)c1CC(=O)NCCC(C)C returned KDM5B inhibitor inactive.
`CN(C)c1ccc(-c2noc(-c3nc(-c4ccc5c(c4)OCO5)no3)n2)cc1` gave KDM5B inhibitor inactive.
O=Cc1ccccc1-c1cccc(Cl)c1 was read as KDM5B inhibitor inactive.
`N#CC1(NC(=O)CNc2cccc(Cl)c2F)CCCC1` gave KDM5B inhibitor inactive.
`CCc1noc(-c2ccn3c(CNC(=O)c4ccc(OC)cc4)nnc3c2)n1` gave KDM5B inhibitor 14µM.
Screening Cn1cc(-c2cccc(OC(F)(F)F)c2)c2nc(CN3CCNC(=O)C3)cn2c1=O returned KDM5B inhibitor inactive.
Screening O=C(NCc1nnc2c(-c3nc(C4CC4)no3)cccn12)C1CC1 returned KDM5B inhibitor 22.4µM.
For Cc1ccc(CNc2ccc(C(=O)O)cc2)cc1 the results were KDM5B inhibitor inactive.
For O=C(Nc1ccc(-c2nnc3n2CCCC3)cc1)C1CCCCC1 the results were KDM5B inhibitor inactive.
For COc1ccc(C(=O)C(C)OC(=O)c2cc(OC)cc(OC)c2)cc1 (centres undefined) the results were KDM5B inhibitor inactive.
For CCCCn1nc(C(=O)N(C)C2CCS(=O)(=O)C2)c2ccccc2c1=O (centres undefined) the results were KDM5B inhibitor inactive.
For Cc1cc(-c2cc3c(ccn3C)c(C(=O)NCc3c(C)cc(C)[nH]c3=O)n2)ccn1 the results were KDM5B inhibitor inactive.
`O=C(NCc1cccnc1)c1cc(-c2ccncc2)nc2ccccc12` gave KDM5B inhibitor inactive.
COc1cc(F)cc(-c2ncc3c(n2)OCCN(c2cccc(C(F)(F)F)c2)C3=O)c1 was read as KDM5B inhibitor inactive.
Cc1oc2cc(OCC(=O)NCC(=O)O)ccc2c(=O)c1-c1ccc(Cl)cc1 was read as KDM5B inhibitor inactive.
CCc1nc(NC(=O)C2CC(=O)N(c3n[nH]c4cccc(F)c34)C2)sc1C (centres undefined) was read as KDM5B inhibitor inactive.
`Cc1ccc(OCC(O)Cn2nc(-c3ccco3)oc2=O)cc1` (centres undefined) gave KDM5B inhibitor inactive.
For COCCNC(=O)c1ccc2c(c1)N(C)C(CC(=O)NCc1ccon1)CO2 (centres undefined) the results were KDM5B inhibitor 28µM.
`CC(NC(=O)C(=O)Nc1ccccc1Cl)c1ccccc1` (centres undefined) gave KDM5B inhibitor inactive.
Screening CN1CCC2(C1)CN(Cc1ccccc1)c1ccc(C(=O)NCC[S+](C)(=O)[O-])cc12 (centres undefined) returned KDM5B inhibitor 35.5µM.
Cn1cc(-c2cccc(CCOc3cnc4c(ccn4CC(=O)O)c3)c2)cn1 was read as KDM5B inhibitor 40µM.
`COCC(C)n1c(COc2ccccc2F)nnc1SCC(=O)OC(C)(C)C` (centres undefined) gave KDM5B inhibitor inactive.
For CC(=O)N1CCCC1C(=O)Nc1ccc(-c2nc3ccccc3o2)cc1 (centres undefined) the results were KDM5B inhibitor 28.2µM.
`S=C(N/N=C1/CC2CC=CC12)NC1CCCCC1` (centres undefined) gave KDM5B inhibitor inactive.
For Cc1noc(C)c1C1CCCN1Cc1cn(-c2ccccc2)nn1 (centres undefined) the results were KDM5B inhibitor inactive.
CC(=O)N1CCC2(CC1)CN(C(=O)c1ccc(N)nc1)Cc1ccccc1O2 was read as KDM5B inhibitor inactive.
